# Legend:
# [1] = molecular target: T1, Mitogen-activated protein kinase 12 (Homo sapiens) (UniProt P53778); details: at 1 µM;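 note: values are averaged p38gamma kinase inhibition readings, compounds tested at 1 µM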
# T1 sequence (whole entry): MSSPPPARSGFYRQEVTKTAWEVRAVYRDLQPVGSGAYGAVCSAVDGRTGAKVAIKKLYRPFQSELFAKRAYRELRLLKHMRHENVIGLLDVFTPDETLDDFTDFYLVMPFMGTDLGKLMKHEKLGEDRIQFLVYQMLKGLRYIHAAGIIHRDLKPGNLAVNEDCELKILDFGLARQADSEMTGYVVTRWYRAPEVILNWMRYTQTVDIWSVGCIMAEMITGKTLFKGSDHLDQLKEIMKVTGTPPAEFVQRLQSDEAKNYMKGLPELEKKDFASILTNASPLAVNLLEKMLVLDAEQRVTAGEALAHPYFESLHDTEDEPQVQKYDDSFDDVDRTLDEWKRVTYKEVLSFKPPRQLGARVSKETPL
# [2] = molecular target: SRSF protein kinase 1 (Homo sapiens) (UniProt Q96SB4); details: at 0.1 µM
# Sequence of SRSF protein kinase 1 (Homo sapiens) (Q96SB4 whole entry, canonical isoform): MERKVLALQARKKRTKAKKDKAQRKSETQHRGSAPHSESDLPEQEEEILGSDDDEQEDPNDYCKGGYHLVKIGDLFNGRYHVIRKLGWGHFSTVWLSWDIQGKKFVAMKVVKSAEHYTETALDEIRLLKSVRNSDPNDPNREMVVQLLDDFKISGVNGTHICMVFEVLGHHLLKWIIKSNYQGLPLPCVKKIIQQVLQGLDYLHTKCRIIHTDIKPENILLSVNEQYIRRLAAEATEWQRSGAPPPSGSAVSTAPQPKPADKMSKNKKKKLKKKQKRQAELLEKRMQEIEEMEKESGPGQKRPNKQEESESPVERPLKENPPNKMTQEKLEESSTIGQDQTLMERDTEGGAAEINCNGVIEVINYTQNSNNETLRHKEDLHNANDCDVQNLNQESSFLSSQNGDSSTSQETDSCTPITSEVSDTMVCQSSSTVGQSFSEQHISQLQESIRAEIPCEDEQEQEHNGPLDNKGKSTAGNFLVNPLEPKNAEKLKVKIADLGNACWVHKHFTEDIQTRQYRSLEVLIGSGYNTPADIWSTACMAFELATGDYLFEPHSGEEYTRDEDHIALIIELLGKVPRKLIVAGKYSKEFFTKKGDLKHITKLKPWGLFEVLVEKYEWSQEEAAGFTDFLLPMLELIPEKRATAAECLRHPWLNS
# [3] = molecular target: SRSF protein kinase 1 (Homo sapiens) (UniProt Q96SB4); details: at 1 µM
# [4] = molecular target: Phosphatidylinositol 4,5-bisphosphate 3-kinase catalytic subunit alpha isoform (Homo sapiens) (UniProt P42336); details: at 0.1 µM
# Sequence of Phosphatidylinositol 4,5-bisphosphate 3-kinase catalytic subunit alpha isoform (Homo sapiens) (P42336 whole entry, canonical isoform): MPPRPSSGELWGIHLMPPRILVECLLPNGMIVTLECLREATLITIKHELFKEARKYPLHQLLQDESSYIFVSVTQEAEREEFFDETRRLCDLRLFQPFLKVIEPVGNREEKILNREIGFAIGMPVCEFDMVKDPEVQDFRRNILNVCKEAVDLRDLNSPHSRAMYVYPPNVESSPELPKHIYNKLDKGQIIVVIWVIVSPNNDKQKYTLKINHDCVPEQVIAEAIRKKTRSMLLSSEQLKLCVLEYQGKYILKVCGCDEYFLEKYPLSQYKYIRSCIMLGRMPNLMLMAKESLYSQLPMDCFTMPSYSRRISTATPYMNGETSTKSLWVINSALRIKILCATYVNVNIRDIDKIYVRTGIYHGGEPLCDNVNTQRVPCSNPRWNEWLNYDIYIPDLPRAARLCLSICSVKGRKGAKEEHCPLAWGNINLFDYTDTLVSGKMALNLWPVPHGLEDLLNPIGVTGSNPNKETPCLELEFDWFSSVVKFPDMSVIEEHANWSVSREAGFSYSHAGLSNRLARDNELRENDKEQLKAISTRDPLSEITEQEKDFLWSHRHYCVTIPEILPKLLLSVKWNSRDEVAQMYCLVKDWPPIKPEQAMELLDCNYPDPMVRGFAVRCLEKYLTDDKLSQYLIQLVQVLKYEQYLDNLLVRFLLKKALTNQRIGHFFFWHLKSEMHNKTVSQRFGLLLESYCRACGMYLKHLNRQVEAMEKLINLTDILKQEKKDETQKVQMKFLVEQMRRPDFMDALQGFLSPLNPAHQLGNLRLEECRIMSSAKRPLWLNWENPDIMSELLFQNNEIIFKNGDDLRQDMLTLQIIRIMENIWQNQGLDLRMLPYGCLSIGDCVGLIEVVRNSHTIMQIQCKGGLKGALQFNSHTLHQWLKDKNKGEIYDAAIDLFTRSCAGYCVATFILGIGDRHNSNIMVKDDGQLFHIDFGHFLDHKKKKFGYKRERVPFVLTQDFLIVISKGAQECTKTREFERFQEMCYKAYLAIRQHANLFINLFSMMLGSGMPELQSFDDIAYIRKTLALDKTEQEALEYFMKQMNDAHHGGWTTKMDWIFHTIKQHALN
# [5] = molecular target: Phosphatidylinositol 4,5-bisphosphate 3-kinase catalytic subunit alpha isoform (Homo sapiens) (UniProt P42336); details: at 1 µM
# [6] = molecular target: T2, Phosphatidylinositol 4,5-bisphosphate 3-kinase catalytic subunit delta isoform (Homo sapiens) (UniProt O00329); details: at 0.1 µM
# T2 sequence (whole entry): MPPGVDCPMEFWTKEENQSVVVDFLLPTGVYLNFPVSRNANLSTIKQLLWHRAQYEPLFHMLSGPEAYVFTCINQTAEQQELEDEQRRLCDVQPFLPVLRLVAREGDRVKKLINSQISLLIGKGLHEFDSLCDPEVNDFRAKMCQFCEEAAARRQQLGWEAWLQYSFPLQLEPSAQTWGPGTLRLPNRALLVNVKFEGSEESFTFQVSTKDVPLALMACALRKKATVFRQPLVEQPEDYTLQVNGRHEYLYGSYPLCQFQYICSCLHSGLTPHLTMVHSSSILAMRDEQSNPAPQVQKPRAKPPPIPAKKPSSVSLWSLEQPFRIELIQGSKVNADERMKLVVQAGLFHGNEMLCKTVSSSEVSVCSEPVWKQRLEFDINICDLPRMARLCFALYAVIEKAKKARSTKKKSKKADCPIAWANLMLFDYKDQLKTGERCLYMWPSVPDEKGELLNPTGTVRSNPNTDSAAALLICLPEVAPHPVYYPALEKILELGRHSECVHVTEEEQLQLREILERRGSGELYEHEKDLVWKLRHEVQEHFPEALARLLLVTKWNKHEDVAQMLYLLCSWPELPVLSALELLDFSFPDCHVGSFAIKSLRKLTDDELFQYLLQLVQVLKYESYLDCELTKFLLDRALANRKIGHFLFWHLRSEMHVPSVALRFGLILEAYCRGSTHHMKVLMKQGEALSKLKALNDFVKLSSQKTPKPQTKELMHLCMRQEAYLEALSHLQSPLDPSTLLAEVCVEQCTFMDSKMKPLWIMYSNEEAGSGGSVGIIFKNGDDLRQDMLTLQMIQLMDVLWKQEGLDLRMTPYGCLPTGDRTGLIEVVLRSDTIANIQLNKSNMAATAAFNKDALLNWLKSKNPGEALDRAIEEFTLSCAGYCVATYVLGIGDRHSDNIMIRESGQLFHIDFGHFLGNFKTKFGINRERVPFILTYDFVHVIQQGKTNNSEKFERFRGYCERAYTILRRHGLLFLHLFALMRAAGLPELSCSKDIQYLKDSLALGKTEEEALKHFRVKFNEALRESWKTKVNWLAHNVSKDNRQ
# [7] = molecular target: T2, Phosphatidylinositol 4,5-bisphosphate 3-kinase catalytic subunit delta isoform (Homo sapiens); details: at 1 µM
# [8] = molecular target: Phosphatidylinositol 4-kinase beta (Homo sapiens) (UniProt Q9UBF8); details: at 0.1 µM
# Sequence of Phosphatidylinositol 4-kinase beta (Homo sapiens) (Q9UBF8 2-816 limits assumed): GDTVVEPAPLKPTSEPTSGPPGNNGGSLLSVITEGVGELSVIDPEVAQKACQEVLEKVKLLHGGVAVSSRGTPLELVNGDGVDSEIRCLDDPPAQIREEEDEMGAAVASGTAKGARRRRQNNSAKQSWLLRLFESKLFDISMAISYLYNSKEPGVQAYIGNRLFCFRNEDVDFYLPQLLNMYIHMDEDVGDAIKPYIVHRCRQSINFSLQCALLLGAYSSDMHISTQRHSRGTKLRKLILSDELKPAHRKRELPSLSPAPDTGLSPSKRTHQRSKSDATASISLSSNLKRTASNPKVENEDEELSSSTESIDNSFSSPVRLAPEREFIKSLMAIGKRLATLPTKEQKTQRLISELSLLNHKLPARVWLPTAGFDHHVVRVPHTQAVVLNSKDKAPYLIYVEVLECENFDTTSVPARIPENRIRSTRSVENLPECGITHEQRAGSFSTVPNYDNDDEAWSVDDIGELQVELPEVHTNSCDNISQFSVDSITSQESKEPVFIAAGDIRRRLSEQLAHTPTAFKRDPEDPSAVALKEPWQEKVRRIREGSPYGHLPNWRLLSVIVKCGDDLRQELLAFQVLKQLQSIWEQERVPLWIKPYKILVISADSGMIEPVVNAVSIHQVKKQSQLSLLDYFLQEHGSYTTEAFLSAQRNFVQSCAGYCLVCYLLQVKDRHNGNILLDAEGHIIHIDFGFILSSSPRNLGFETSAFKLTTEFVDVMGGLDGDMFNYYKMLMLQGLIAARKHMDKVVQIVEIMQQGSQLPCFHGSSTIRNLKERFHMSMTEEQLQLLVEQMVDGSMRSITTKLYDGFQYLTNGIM
# [9] = molecular target: Phosphatidylinositol 4-kinase beta (Homo sapiens) (UniProt Q9UBF8); details: at 1 µM
# [10] = molecular target: Sphingosine kinase 1 (Homo sapiens) (UniProt Q9NYA1); details: at 0.1 µM
# Sequence of Sphingosine kinase 1 (Homo sapiens) (Q9NYA1 whole entry): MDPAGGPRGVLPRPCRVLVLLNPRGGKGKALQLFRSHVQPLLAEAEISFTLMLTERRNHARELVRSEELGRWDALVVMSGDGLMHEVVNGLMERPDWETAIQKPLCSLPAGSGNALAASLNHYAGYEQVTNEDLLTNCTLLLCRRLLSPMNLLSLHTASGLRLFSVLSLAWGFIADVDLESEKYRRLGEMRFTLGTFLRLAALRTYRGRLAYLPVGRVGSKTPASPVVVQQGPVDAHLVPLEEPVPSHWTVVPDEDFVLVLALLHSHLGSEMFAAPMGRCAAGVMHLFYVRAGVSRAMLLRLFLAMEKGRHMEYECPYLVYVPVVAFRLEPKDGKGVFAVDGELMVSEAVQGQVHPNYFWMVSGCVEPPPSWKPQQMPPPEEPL
# [11] = molecular target: Sphingosine kinase 1 (Homo sapiens) (UniProt Q9NYA1); details: at 1 µM
# [12] = molecular target: T3, Sphingosine kinase 2 (Homo sapiens) (UniProt Q9NRA0); details: at 0.1 µM
# T3 sequence (whole entry): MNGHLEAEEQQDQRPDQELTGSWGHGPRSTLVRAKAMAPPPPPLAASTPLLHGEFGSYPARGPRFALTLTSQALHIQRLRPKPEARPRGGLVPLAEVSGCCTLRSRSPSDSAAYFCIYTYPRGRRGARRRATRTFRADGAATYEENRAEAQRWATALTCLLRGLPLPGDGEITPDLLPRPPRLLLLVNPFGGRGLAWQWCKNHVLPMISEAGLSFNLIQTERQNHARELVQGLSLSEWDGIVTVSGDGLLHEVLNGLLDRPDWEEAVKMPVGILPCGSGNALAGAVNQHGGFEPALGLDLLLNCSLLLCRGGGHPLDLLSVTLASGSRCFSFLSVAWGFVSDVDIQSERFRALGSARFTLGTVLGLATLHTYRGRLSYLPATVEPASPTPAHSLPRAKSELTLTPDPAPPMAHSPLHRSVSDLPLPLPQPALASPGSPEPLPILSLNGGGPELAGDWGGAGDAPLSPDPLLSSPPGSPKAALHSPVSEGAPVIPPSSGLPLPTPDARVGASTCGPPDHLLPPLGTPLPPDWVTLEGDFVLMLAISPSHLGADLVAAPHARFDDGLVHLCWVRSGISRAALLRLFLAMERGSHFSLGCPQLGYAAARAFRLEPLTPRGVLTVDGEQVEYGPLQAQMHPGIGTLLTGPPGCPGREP
# [13] = molecular target: T3, Sphingosine kinase 2 (Homo sapiens); details: at 1 µM
# [14] = molecular target: Casein kinase II subunit alpha (Homo sapiens) (UniProt P68400); details: at 0.1 µM
# Sequence of Casein kinase II subunit alpha (Homo sapiens) (P68400 whole entry, looked up): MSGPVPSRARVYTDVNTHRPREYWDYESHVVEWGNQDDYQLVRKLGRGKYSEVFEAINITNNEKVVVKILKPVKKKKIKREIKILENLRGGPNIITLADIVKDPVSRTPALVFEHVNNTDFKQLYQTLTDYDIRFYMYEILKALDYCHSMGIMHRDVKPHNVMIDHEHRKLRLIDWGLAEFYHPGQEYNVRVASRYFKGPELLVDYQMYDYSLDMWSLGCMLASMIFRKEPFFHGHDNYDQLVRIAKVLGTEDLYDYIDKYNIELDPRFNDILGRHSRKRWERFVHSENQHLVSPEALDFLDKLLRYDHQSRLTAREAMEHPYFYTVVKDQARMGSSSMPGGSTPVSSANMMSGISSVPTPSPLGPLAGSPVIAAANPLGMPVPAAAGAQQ
# [15] = molecular target: Casein kinase II subunit alpha (Homo sapiens) (UniProt P68400); details: at 1 µM
# [16] = molecular target: T4, Inhibitor of nuclear factor kappa-B kinase subunit alpha (Homo sapiens) (UniProt O15111); details: at 0.1 µM
# T4 sequence (whole entry): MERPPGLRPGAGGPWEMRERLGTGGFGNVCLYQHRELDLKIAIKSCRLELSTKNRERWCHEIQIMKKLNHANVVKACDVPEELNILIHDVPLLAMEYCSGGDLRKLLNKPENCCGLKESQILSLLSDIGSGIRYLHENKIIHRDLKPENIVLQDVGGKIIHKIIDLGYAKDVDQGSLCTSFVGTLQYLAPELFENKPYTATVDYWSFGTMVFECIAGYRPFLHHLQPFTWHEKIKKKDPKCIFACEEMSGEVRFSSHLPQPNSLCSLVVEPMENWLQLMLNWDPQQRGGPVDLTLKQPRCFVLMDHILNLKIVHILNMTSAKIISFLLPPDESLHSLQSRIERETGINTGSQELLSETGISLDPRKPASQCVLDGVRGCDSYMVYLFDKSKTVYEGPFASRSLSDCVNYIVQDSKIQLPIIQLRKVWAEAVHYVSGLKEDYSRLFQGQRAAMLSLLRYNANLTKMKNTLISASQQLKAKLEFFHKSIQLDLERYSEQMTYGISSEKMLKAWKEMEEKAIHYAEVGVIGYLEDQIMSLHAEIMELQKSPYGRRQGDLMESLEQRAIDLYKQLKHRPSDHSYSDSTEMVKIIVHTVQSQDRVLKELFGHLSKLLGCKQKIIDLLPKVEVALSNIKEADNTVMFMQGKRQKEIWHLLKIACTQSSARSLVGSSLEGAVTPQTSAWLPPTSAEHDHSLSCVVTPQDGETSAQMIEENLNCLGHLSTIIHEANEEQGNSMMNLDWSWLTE
# [17] = molecular target: T4, Inhibitor of nuclear factor kappa-B kinase subunit alpha (Homo sapiens); details: at 1 µM
# [18] = molecular target: T5, Inhibitor of nuclear factor kappa-B kinase subunit beta (Homo sapiens) (UniProt O14920); details: at 0.1 µM
# T5 sequence (whole entry): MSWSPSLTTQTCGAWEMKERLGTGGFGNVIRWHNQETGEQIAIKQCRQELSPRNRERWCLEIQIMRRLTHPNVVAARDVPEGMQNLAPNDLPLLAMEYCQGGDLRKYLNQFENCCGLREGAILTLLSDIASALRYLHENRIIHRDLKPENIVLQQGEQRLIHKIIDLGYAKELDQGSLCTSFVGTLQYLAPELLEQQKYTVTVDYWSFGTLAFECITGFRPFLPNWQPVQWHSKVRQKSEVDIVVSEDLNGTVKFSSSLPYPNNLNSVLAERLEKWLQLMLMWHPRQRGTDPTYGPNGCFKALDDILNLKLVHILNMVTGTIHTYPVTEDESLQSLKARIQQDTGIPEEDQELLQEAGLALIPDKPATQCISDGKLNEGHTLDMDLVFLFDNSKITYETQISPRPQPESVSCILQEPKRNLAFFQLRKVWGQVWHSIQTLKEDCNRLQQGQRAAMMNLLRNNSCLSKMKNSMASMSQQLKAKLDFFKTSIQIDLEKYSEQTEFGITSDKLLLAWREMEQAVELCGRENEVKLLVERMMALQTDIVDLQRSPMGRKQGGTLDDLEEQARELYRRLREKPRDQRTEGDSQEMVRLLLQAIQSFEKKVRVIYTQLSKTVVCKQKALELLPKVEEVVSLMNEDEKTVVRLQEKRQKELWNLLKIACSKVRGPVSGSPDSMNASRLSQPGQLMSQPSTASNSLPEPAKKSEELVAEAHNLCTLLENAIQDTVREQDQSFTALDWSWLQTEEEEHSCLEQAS
# [19] = molecular target: T5, Inhibitor of nuclear factor kappa-B kinase subunit beta (Homo sapiens); details: at 1 µM
# [20] = molecular target: T6, Inhibitor of nuclear factor kappa-B kinase subunit epsilon (Homo sapiens) (UniProt Q14164); details: at 0.1 µM;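 note: mean inhibition of IKKε reported, from the GSK PKIS dataset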
# T6 sequence (whole entry): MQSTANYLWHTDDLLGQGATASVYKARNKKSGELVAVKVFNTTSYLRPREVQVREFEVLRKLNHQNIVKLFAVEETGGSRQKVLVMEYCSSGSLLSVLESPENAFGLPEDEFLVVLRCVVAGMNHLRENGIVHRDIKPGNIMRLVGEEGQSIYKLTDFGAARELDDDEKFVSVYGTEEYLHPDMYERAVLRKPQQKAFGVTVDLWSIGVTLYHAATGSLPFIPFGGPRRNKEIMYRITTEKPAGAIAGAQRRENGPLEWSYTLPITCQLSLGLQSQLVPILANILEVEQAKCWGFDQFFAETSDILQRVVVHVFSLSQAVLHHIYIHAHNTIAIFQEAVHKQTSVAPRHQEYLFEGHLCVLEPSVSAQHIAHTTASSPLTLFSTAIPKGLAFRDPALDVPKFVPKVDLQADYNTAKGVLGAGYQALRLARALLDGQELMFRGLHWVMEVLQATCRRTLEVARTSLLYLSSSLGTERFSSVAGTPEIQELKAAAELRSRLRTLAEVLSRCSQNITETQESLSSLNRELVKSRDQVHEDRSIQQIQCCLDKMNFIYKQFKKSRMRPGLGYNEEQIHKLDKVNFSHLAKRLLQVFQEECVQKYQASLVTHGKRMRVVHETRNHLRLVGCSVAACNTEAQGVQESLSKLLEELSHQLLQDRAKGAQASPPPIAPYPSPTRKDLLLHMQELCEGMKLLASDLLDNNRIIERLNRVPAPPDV
Compound,inhibition [1],inhibition [2],inhibition [3],inhibition [4],inhibition [5],inhibition [6],inhibition [7],inhibition [8],inhibition [9],inhibition [10],inhibition [11],inhibition [12],inhibition [13],inhibition [14],inhibition [15],inhibition [16],inhibition [17],inhibition [18],inhibition [19],inhibition [20]
CN(C)c1ccc2c(c1)/C(=C/Nc1ccc(S(N)(=O)=O)cc1)C(=O)N2,1.82%,-1.68%,-2.04%,0.45%,4.82%,0.7%,4.54%,-6.01%,3.23%,3.41%,-2.05%,0.7%,0.06%,2.93%,18%,1.67%,6.64%,2.49%,1.1%,4.67%
Fc1ccc(-c2c(-c3ccncc3)nc3n2CCS3)cc1,2.27%,-0.47%,-2.14%,2.88%,4.64%,2.37%,3.22%,-2.06%,1.12%,3.13%,1.66%,0.08%,0.64%,2.23%,2.3%,7.58%,3.05%,2.88%,3.75%,4.09%
COc1cc(C)c(N(C)C(=O)CN(C)C)cc1Nc1nc(Nc2cccc(F)c2C(N)=O)c2cc[nH]c2n1,1.09%,-1.96%,-3.38%,0.08%,-0.5%,0.21%,1.56%,3.54%,0.7%,0.03%,-0.02%,0.91%,-0.35%,0.17%,4.3%,3.63%,1.85%,2.96%,-0.54%,1.26%
O=C(Nc1n[nH]c2nc(-c3ccco3)ccc12)C1CC1,0.97%,-1.07%,-1.33%,-1.36%,0.99%,-0.99%,1.03%,3.38%,1.68%,-0.31%,-1.96%,0.87%,-0.13%,0.99%,-0.44%,4.36%,-0.84%,-0.41%,-0.38%,-0.37%
CCS(=O)(=O)c1ccc(OC)c(Nc2ncc(-c3cccc(-c4ccccc4F)c3)o2)c1,0.18%,0.1%,2.33%,1.85%,2.73%,2.24%,5.89%,-1.01%,-4.05%,4.17%,0.74%,0.06%,-2.48%,1.79%,4.95%,3.18%,3.18%,0.01%,-1.42%,-1.02%
COc1cc(Nc2ncc3c(C)nc(-c4cccc(C(F)(F)F)c4)n3n2)cc(OC)c1OC,1.38%,-1.06%,1.6%,1.32%,0.9%,1.18%,-1.04%,7.16%,1.45%,2.98%,-1.99%,0.44%,-3.1%,9.99%,43.1%,-0.47%,4.04%,3.58%,3.21%,10.6%

# — ChEMBL document CHEMBL1961873, “Compounds: GSK PKIS; Assays: Nanosyn kinase panel” (2012)
